# Compound activity: PubChem BioAssay, Broad Institute
# RAD52 inh: RAD52 (human) annealing inhibition. recombinant RAD52 DNA annealing, FRET fluorescence. actives 0.46% (n = 360,000). AID 651710. inhibition, % at 18.7 µM. P43351;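 active = every replicate showing at least 50% inhibition; inconclusive = mean inhibition at least 50% but not in every replicate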
# GSIS activator: primary screen for activators of insulin secretion dependent on glucose, INS-1E cells, GLuc reporter luminescence; activation, % at 16.6 µM; AID 743287; actives 0.61% (n = 370,000); INS-1E GLuc reporter insulin secretion, 2-3 h;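 active = lowest replicate activation of at least 40%, so every replicate reaches that level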;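 also: 0% = median of neutral control wells and 100% = median of IBMX positive control wells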
# DENV2 CPE: protects cells from dengue virus 2 cytopathic effect; DENV2-infected cells, cytopathic effect rescue, plate reader; CPE inhibition, % at 9.99 µM; actives 1.7% (n = 350,000); in the data active = CPE inhibition above about 20%, passing the limit was not always enough; inconclusive = no clear call, values can overlap the other calls; tested in BHK-21 cells;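 also: 0% = median of neutral control wells and 100% = median of positive control wells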
# RAD54 inh: inhibitors of human RAD54 branch migration; RAD54 Holliday junction branch migration, FAM/BHQ fluorescence; inhibition, % at 10.4 µM; actives 0.14% (n = 360,000); AID 602329;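 active = mean normalized replicate activity at least 40 and at least half of replicates scoring 40 or more; inconclusive = only one of the two criteria met; inactive = mean below 40 and under half of replicates reaching 40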;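 also: 0% = median of neutral control wells and 100% = median of positive control wells; inhibitors cause a drop in the FAM fluorescence signal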
# dFosB act: activators of mouse delta FosB homodimer. P13346. activation, % at 25 µM. actives 0.99% (n = 340,000). purified delta FosB, TAMRA-CDK5 oligo fluorescence polarization; percent of positive-control signal above neutral wells;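 active = mean activation above about 17%, with every replicate also reaching it, limit read from the data, passing the limit was not always enough; inconclusive = only one of the two conditions met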
# AF4-AF9 inh: MLL-AF4/AF9 protein interaction inhibition. P42568. AlphaScreen, biotin-AF4 peptide binding to FLAG-AF9. inhibition, % at 10 µM. actives 0.47% (n = 350,000);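 active = every replicate reaching a set inhibition limit, whatever the replicate mean, cut at about 25% in these data; inconclusive = mean inhibition reaches that limit but some replicates miss it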;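 also: 0% = plate neutral control median and 100% = total signal loss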
# * = called active by the depositor; ? = inconclusive; . = not tested or not shown. Shown are actives, neighbours in structure and some others; about 3.1% of the full set was active somewhere.
SMILES,RAD52 inh,GSIS activator,DENV2 CPE,RAD54 inh,dFosB act,AF4-AF9 inh
COc1cc(CN2CCC(C(=O)NC(c3ccc(F)cc3)c3ccc4ccccc4n3)CC2)cc(OC)c1 (stereo unspecified),-103,-42,?,13,.,2
C[C@@H]1CCCCO[C@@H](CN(C)S(=O)(=O)c2ccc(F)cc2)[C@H](C)CN([C@@H](C)CO)C(=O)c2cc(NC(=O)CCCN(C)C)ccc2O1,14,-9,21*,8,.,7
COc1ccc(CN(C)C[C@H]2Oc3ccc(NS(C)(=O)=O)cc3C(=O)N([C@@H](C)CO)C[C@H]2C)cc1,6,16,-17,-3,.,-1
O=C(NCc1ccc(F)cc1)[C@@H]1N[C@@H]2c3ccc(-c4ccccc4)c(=O)n3C[C@@H]2[C@H]1CO,0,0,-11,6,.,3
C(=C(c1ccccc1)c1ccccc1)c1ccccn1,-6,7,54*,-3,4,1
CC(=O)Nc1ccc(C(=O)N/N=C/c2cc(Br)cc(Br)c2O)cc1,-7,-3,17,.,97*,1
C[C@@H]1CN([C@H](C)CO)C(=O)Cc2cc(NC(=O)C3CCCCC3)ccc2O[C@@H]1CN(C)Cc1ccc(Oc2ccccc2)cc1,-2,-17,-3,-2,.,-3
N#C[C@@H]1[C@@H](c2ccccc2C2=CCCCC2)[C@H](CO)N1C(=O)NC1CCCC1,5,-20,73*,.,.,-1
C[C@@H]1CCCCO[C@H](CN(C)C(=O)NC2CCCCC2)[C@H](C)CN([C@@H](C)CO)C(=O)c2cc(NC(=O)c3ccccc3)ccc2O1,.,-34,43*,2,.,.
C/C=C/c1ccc([C@@H]2[C@@H](CN(CC)C(=O)CC)N(C(=O)C3CCC3)[C@H]2CO)cc1,-19,-2,25*,-2,.,-3
COc1cccc(S(=O)(=O)N(C)C[C@H]2Oc3ncc(C#CCN(C)C)cc3C(=O)N([C@H](C)CO)C[C@H]2C)c1,-9,10,6,-7,.,-1
CO[C@@H]1CN(C)C(=O)c2ccc(NC(=O)Nc3ccccc3)cc2OC[C@H](C)N(C(C)=O)C[C@@H]1C,2,-12,-2,-4,.,5
COc1ccc(-c2nnn(CC(=O)NCc3ccccc3)n2)cc1OC,.,.,.,-4,11,.
c1ccc(-c2ccc3[nH]ccc3c2)cc1,-33,.,87*,-6,-2,6
O=C(CC(F)(F)F)N1C[C@@H]2[C@H](c3ccccc31)[C@@H](CO)N2C(=O)CN1CCOCC1,-6,-2,53*,-10,.,1
COc1ccc(C(=O)NCC2OCCc3ccccc32)cc1 (stereo unspecified),.,.,.,0,-1,-1
CNC[C@@H]1OCCCC[C@H](C)Oc2ccc(NS(C)(=O)=O)cc2C(=O)N([C@@H](C)CO)C[C@@H]1C,-2,33,132*,1,.,-8
CO[C@H]1CN(C)C(=O)c2ccc(NS(=O)(=O)c3ccccc3)cc2OC[C@H](C)N(Cc2ccccn2)C[C@@H]1C,-2,-12,36*,6,.,1
CN1CCN(C(=O)C[C@@H]2CC[C@H]3[C@@H](COc4ccc(NC(=O)c5cscn5)cc4C(=O)N3C)O2)CC1,4,-6,-5,-1,.,-1
CCCNC(=O)c1nnsc1S(=O)(=O)c1ccc(Cl)cc1,-11,65*,-7,.,-2,-6
N#Cc1cccc(-c2ccc([C@@H]3[C@H](CO)N4CCCCN(C(=O)Nc5ccc(F)cc5)C[C@@H]34)cc2)c1,6,-17,26*,2,.,.
COc1ccc2c3c(n(C)c2c1)[C@H](CO)NCC31CCN(Cc2ccccc2Cl)CC1,.,20,6,.,.,9
C[C@H]1CN([C@@H](C)CO)C(=O)Cc2cc(NC(=O)NC3CCCCC3)ccc2O[C@H]1CN(C)C(=O)Nc1ccc(C(F)(F)F)cc1,7,-28,0,-1,.,-5
